Glioma ERSR ind: ER stress response induction in glioma; U87-MG GRP78 promoter luciferase reporter, 16 h; Potency, µM, without a hit: top-dose activation, hits mostly activators; 420,000 tested, 0.02% active; note: series mostly up to about 76 µM; % of control where 0% means no effect; nearly all actives have a fitted effect of over 35% in size
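ERSR induction read as luciferase luminescence (Bright-Glo, 10 min at room temperature) in stably transfected human U87-MG glioma cells exposed to compounds for 16 h, using GRP78 as sensor.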
VDR inhibitor: inhibitors of human vitamin D receptor; VDR-SRC2-3 peptide fluorescence polarization, 2 h; P11473; AID 504847; 400,000 tested, 0.93% active; Potency, µM, without a hit: max response, negative = inhibition, actives largely listed as inhibitors; note: % is set by controls: 0 for no effect and ±100 for the full control effect
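Two reagent solutions held at 4 deg C in the dark were dispensed, compounds pinned at 23 nl, and the mixture incubated 2 h at room temperature. Read-out: fluorescence polarization of VDR–SRC2-3 peptide binding.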
Sfp PPTase inh: blocks B. subtilis Sfp PPTase activity; Q9F4F7; 310,000 tested, 3.5% active; AID 1490; Potency, µM, without a hit: largest response in the series, negative = inhibition, most hits filed as inhibitors; Biochemical Sfp PPTase activity, qHTS;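 note: the enzyme is Sfp with the accession as filed and its product quenches rhodamine fluorescence; 0% = enzyme reaction without inhibitor and -100% = no enzyme wells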
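Buffer: 50 mM Hepes-Na pH 7.6, 10 mM MgCl2, 0.01% Nonidet P-40, 0.01% BSA. Enzyme 15 nM, pre-exposed to compound 15 min; substrates then added and fluorescence change tracked over 30 min.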
G9a block: G9a (human) methyltransferase inhibition. Potency, µM (titrated, usually from 102 µM), for the others: top-dose activity, negative = inhibition, actives largely listed as inhibitors. Q96KQ7. G9a H3K9 monomethylation, AlphaScreen, 2 h. AID 504332. 350,000 tested, 8.8% active; note: % is set by controls: 0 for no effect and ±100 for the full control effect; nearly all actives have a fitted effect of over 75% in size
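Signal arises when biotinylated H3K9 peptide, once monomethylated, bridges streptavidin donor and antibody-captured acceptor beads. Enzyme at 20 nM was preincubated 15 min with test compounds; peptide 500 nM and SAM 20 uM then reacted for 2 h.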
ALOX12 inh: inhibitors of human 12S-lipoxygenase ALOX12; P18054; purified 12hLO, xylenol orange hydroperoxide absorbance; Potency, µM (highest dose often 108 µM), for the others: at the top dose activity change, negative = inhibition, usual class: inhibitors; 580,000 tested, 1.1% active; note: % is set by controls: 0 for no effect and ±100 for the full control effect
Target sequence (P18054 whole entry, looked up): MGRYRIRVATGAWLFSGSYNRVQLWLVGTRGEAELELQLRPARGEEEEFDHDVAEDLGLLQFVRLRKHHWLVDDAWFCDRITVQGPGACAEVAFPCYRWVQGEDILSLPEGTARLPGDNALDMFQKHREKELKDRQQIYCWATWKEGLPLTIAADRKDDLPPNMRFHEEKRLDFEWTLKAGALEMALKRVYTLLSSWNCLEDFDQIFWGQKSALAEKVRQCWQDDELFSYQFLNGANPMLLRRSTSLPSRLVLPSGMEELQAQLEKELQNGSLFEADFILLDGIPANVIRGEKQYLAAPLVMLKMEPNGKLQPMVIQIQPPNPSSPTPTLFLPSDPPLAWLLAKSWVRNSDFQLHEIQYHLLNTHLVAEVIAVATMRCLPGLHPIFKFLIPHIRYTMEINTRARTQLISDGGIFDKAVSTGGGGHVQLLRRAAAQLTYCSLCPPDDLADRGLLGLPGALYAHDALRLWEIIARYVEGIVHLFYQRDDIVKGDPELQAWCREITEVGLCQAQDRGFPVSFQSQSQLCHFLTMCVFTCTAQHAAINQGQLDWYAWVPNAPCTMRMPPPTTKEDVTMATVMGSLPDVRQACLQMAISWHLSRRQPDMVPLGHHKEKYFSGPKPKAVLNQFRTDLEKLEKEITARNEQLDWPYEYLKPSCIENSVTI
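Hydroperoxide product was detected by ferrous iron/xylenol orange as the 573 to 405 nm absorbance ratio. Arachidonic acid at 40 uM (final) was turned over for 30 min at room temperature by 150 nM human 12hLO, pH 7.0 Hepes buffer, after 15 min compound preincubation.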
Active calls of the source: *; ? = inconclusive; nt = no result given; [ ] = another dose, or the depositor's remark. The full list was thinned out, with hits kept by preference. Calls come from the whole dose curve; as a rule, active = well fitted curve in the direction sought with a large enough effect; inconclusive = small, poorly fitted or top-dose-only effect, or another doubt; inactive = no such curve, though single readings can be large; an effect the other way counts as inactive or inconclusive. Potency is the fitted concentration of half-maximal effect.

SMILES	Glioma ERSR ind	VDR inhibitor	Sfp PPTase inh	G9a block	ALOX12 inh
O=C(CC1C(=O)NCCN1C(=O)CN1CCN(CCO)CC1)Nc1ccc(F)cc1 (stereo not drawn)	nt	nt	nt	nt	13.7%
COc1ccc(C2C(C#N)=C(N)N(c3cccnc3)C3=C2C(=O)CC(C)(C)C3)cc1OC (stereo not drawn)	-2.5%	9.6%	-6.6%	35.5µM*	9.6%
CCCOC(=O)C(=O)NNc1ccccc1	-2.1%	-13.6%	-18.1%	39.8µM*	-29.4%
COC(=O)c1ccc(N2C(=O)CC(SCC(=O)Nc3ccc(OC)cc3)C2=O)cc1 (stereo not drawn)	-4.3%	?	-19.4%	nt	?
CCOC(=O)C1=C(C)NC(C)=C(C(=O)OCC)C1c1cc2ccc(C)cc2[nH]c1=O	-3.3%	-17.7%	-12.7%	50.1µM*	?
CC(C)c1ccc(S(=O)(=O)N2CCN(CC(=O)c3ccc(O)c(O)c3)CC2)cc1	nt	nt	22.4µM*	8.91µM*	?
CCSc1nc2n(n1)C(c1cccs1)C1=C(CCCC1=O)N2 (stereo not drawn)	nt	nt	nt	nt	-11.2%
O=C1CS/C(=N\NC(=O)c2ccccc2)N1	2.7%	0.6%	-11.1%	2.51µM*	16.3%
CC(C)Cn1cc(NC(=O)N2CCN(c3cccc(C(F)(F)F)c3)CC2)c2ccccc2c1=O	-2.9%	3.7%	nt	-31.6%[59 µM]	-23.0%
Nc1cc2c(cc1O)CCCC2	3.6%	5.4%	4.47µM*	nt	?
CC1CCC(C(C)C)C(OC(=O)C2=C3c4ccccc4S(=O)(=O)N3CC2)C1 (stereo not drawn)	-10.6%	-9.0%	-1.4%	25.1µM*	?
COc1ccc(-c2n[nH]c(=S)n2/N=C/c2cccn2C)cc1	-2.2%	-6.3%	-3.3%	1.12µM*	?
CCOC(=O)c1c(-c2ccc(C)o2)csc1NC(=O)CN1CCC(C(N)=O)CC1	-1.5%	-22.7%	31.6µM*	44.7µM*	-0.5%
CC(C)n1cnnc1SCCOc1ccccc1Cl	nt	nt	nt	nt	9.0%
Cc1ccc(NC(=O)c2nc(S(=O)(=O)Cc3ccccc3C)ncc2Cl)cc1C	-18.3%	?	-15.7%	44.7µM*	-23.3%
COc1ccccc1CNCC(=O)Nc1cc(S(=O)(=O)N2CCCCCC2)ccc1Cl	-3.6%	1.4%	?	3.55µM*	4.2%
N#Cc1cccc(-c2nc(Nc3ccccc3)c3ccccc3n2)c1	-2.4%	-3.8%	20.2%	nt	?
CC(=O)Nc1ccc(NC(=O)C(C)n2nc(C)c([N+](=O)[O-])c2C)cc1 (stereo not drawn)	-3.8%	1.2%	-6.9%	-28.5%	-17.0%
COc1ccc2[nH]c(C(=O)NCCN3CCCCC3)cc2c1	-1.2%	-1.5%	-2.1%	56.2µM*	nt
COC(=O)CSc1nnc(-c2cccnc2)n1C	-1.5%	-12.7%	10.1%	5.9%	-1.7%
CC1CCc2c(sc(NC(=O)COC(=O)C3CCCO3)c2C#N)C1 (stereo not drawn)	4.3%	-22.2%	-7.3%	25.8%	-12.7%
COC(=O)C(C)Sc1nc2c([nH]c3ccccc32)c(=O)n1C (stereo not drawn)	-1.5%	2.6%	50.1µM*	?	-23.7%
O=C(COc1ccc(-n2cnnn2)cc1)N1CCCC2(CCOC2)C1 (stereo not drawn)	nt	nt	nt	nt	65.8%
CCn1c(-c2csc(C(C)C)c2)n[nH]c1=S	0.6%	3.7%	-24.2%	1.58µM*	?
CS(=O)(=O)c1ccc(F)c(NC(=O)CCCc2cccs2)c1	nt	nt	nt	nt	-33.2%
SMILES	Glioma ERSR ind	VDR inhibitor	Sfp PPTase inh	G9a block	ALOX12 inh
COC(=O)c1cc(OC)ccc1OCC(=O)NCC(F)(F)F	nt	nt	nt	nt	-40.5%
COc1ccccc1-c1[nH]ncc1CN1CCn2nnc(CCC(=O)N3CCCC3)c2C1	nt	nt	nt	nt	22.0%
CN(CCC#N)C(=O)COC(=O)c1c2c(nc3ccccc13)/C(=C/c1ccco1)CC2	1.8%	-29.5%	-75.4%	22.4µM*	?
Cn1c(SCC(N)=O)nnc1-c1cc2c(s1)CCC(C(C)(C)C)C2 (stereo not drawn)	nt	nt	nt	nt	-16.9%
Cn1cccc1Cc1nnc(SCC(=O)NC2CCCC2)n1CCc1ccccc1	-2.9%	-7.1%	-5.8%	79.4µM*	312.5%
O=C(C1CC1)N1CCc2cc(Br)cc(S(=O)(=O)N3CCCCCC3)c21	-0.8%	-12.9%	9.5%	-37.5%	0.0%
CCCCCCCCSc1ccc(C(C)=O)cc1	nt	nt	nt	nt	-18.4%
COc1ccccc1CCN[C@H]1CS(=O)(=O)C[C@@H]1S(=O)(=O)c1ccc(F)cc1	nt	nt	nt	nt	-19.1%
COc1ccc2cc(C3Nc4ccccc4C(=O)N3C3CC3)ccc2c1 (stereo not drawn)	nt	nt	nt	nt	-7.2%
COc1ccccc1CNc1nc(-c2cc(C)n(C)c2C)cs1	-6.9%	24.0%	-59.2%	10µM*	?
COc1cc2nc(N(CCCN(C)C)C(=O)c3ccc(C(=O)c4ccccc4)cc3)sc2cc1OC	0.1%	3.3%	nt	50.1µM*	?
CN(Cc1ccccc1F)C(=O)CN1CCN(c2oc(-c3ccco3)nc2C#N)CC1	nt	nt	nt	nt	-0.7%
CCOC(=O)CS(=O)(=O)c1nc(-c2ccc(F)cc2)cc(C(F)(F)F)n1	-17.0%	?	-60.6%	?	72.4%
C=CCN1CCN(C(=O)c2ccc(-c3ccccc3)cc2)CC1	1.5%	6.9%	-2.3%	nt	-11.7%
COc1cc(C(=O)NC2CCCCC2)ccc1C	nt	nt	nt	nt	-9.8%
CCNC(=O)NC(=O)C(C)N(C)Cc1ccc(C(F)(F)F)cc1 (stereo not drawn)	nt	nt	nt	nt	8.9%
COc1ccc(OCCSC2=NCC(C)(C)CN2)cc1	nt	nt	nt	nt	35.5µM*
O=C(c1cccc(S(=O)(=O)N2CCc3ccccc3C2)c1)N1CCN(c2ccc(O)cc2)CC1	1.2%	-1.7%	-33.5%	2.51µM*	?
Cc1cc(C(=O)NCC2Cn3cccc3CN2C)nn1C (stereo not drawn)	nt	nt	nt	nt	87.9%
CCCCn1c(=O)[nH]c(=O)c2c1nc(-c1ccc(-c3ccccc3)cc1)n2C	6.5%	-17.0%	14.2%	39.8µM*	-18.6%
O=C(NC(=S)Nc1sc2c(c1C(=O)O)CCCC2)c1ccccc1	8.1%	0.0%	18.4%	?	?
CCOC(=O)c1cnc2ccc(C(=O)OC)cc2c1Nc1ccc(N2CCOCC2)cc1	-7.2%	-2.4%	nt	12.6µM*	-16.3%
Cn1c(-c2cccc([N+](=O)[O-])c2)[n+](C)c2ccccc21	-5.2%	-7.9%	5.8%	6.0%	6.0%
COc1cc2c(cc1OCc1ccccc1)-c1nnc(-c3ccccc3)n1C(C)(C)C2	nt	nt	nt	nt	-2.3%
COC(=O)c1c(NC(C)=O)sc(C(=O)Nc2ccccc2F)c1C	0.2%	-12.1%	70.8µM*	nt	-26.0%

Screening data from PubChem BioAssay.
